{"source": "paper PMC7862700", "about": "“An all-to-all approach to the identification of sequence-specific readers for epigenetic DNA modifications on cytosine”", "test_in_all_cases": "DAPPL (digital affinity profiling via proximity ligation, sequencing); 10 mM Tris-HCl pH 7.5, 50 mM NaCl, 1 mM DTT, 4% glycerol, room temperature, 30 min; GST-TFs on glutathione beads, 16-mer random dsDNA library, 0.1% formaldehyde crosslink after washing; high values mean tight binding", "details_in_all_cases": "protein: recombinant; tags: N-terminal GST; dsDNA, one strand shown", "key": {"FLI1": {"target": "T1, FLI1 (Homo sapiens, UniProt Q01543 1-452)", "T1 sequence": "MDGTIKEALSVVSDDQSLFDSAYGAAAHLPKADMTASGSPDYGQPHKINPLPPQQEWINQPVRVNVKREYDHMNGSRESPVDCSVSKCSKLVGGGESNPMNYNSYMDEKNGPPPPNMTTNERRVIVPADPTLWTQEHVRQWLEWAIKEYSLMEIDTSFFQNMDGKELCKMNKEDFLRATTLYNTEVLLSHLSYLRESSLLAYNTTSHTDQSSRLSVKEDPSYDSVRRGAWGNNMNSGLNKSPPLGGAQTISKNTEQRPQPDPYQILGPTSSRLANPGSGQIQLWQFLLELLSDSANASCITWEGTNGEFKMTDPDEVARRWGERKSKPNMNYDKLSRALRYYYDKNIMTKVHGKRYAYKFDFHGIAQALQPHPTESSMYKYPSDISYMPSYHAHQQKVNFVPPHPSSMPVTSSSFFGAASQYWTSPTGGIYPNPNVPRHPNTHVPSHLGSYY", "outline": "(§1)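 Pools were built from human transcription factors expressed in yeast as GST fusions, captured on glutathione beads and DNA-barcoded, along with a tag-only sample. Incubation with 200 nmole of a 16-mer random double-stranded DNA library lasted 30 min at room temperature in Tris/NaCl/DTT/glycerol buffer, and was followed by washing, 0.1% formaldehyde crosslinking, proximity ligation, PCR amplification and Illumina NextSeq500 sequencing. Binding signal is the quotient of each hexamer's read frequency for a factor and its frequency for the tag-only sample.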"}, "ELK1": {"target": "T2, ELK1 (Homo sapiens, UniProt P19419 1-428)", "T2 sequence": "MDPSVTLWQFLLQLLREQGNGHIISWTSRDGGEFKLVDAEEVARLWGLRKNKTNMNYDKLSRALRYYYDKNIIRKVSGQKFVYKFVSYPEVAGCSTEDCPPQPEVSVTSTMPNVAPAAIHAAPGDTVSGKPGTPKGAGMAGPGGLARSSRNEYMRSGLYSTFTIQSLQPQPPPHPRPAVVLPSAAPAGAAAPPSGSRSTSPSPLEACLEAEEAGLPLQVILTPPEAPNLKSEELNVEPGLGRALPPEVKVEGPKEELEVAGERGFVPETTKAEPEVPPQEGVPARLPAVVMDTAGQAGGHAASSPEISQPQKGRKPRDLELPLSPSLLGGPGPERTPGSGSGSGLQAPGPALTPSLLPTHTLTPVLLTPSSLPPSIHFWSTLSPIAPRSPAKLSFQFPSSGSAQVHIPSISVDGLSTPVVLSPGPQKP", "outline": "as §1"}, "GABPA": {"target": "T3, GABPA (Homo sapiens, UniProt Q06546 1-454)", "T3 sequence": "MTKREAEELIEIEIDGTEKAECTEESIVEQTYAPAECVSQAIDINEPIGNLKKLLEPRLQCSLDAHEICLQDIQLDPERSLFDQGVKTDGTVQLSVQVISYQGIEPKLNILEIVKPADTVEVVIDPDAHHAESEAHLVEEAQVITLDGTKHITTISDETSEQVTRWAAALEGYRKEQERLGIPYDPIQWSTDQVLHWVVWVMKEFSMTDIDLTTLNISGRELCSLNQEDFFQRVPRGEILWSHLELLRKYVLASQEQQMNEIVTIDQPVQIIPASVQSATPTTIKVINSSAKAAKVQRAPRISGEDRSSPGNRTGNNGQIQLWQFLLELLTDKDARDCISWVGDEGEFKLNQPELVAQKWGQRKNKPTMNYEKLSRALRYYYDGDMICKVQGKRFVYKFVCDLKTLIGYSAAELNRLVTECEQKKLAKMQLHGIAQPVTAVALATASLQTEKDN", "outline": "as §1"}, "ELF1": {"target": "ELF1 (Homo sapiens, UniProt P32519 1-619)", "sequence (P32519 whole entry)": "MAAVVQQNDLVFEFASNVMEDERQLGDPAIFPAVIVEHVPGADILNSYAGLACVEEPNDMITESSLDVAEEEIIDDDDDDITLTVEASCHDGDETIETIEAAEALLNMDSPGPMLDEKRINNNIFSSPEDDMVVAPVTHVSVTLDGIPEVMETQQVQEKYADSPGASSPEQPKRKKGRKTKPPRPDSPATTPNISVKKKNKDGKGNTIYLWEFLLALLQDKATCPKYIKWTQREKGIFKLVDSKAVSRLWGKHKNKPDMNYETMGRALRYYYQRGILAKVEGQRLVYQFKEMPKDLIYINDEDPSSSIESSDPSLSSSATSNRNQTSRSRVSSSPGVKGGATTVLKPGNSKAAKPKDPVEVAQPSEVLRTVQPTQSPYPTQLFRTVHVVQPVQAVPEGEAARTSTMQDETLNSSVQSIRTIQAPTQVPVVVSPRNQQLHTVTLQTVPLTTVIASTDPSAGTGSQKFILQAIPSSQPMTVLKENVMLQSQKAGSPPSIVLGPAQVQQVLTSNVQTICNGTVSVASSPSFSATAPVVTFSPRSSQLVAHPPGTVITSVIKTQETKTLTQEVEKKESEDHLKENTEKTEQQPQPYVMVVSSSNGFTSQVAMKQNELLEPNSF", "outline": "as §1"}, "EHF": {"target": "T4, EHF (Homo sapiens, UniProt Q9NZC4 1-300)", "T4 sequence": "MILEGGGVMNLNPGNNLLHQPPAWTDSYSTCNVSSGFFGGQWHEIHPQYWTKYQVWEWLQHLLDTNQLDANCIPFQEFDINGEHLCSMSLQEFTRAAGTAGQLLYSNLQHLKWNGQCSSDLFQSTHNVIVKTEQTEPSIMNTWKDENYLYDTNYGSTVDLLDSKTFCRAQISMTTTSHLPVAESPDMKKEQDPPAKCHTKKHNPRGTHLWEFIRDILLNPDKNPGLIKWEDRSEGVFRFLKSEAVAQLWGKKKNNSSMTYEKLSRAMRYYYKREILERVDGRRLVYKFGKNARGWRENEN", "outline": "as §1"}, "SPI1": {"target": "SPI1 (Homo sapiens, UniProt P17947 1-270)", "outline": "as §1"}, "ELK3": {"target": "T5, ELK3 (Homo sapiens, UniProt P41970 1-407)", "T5 sequence": "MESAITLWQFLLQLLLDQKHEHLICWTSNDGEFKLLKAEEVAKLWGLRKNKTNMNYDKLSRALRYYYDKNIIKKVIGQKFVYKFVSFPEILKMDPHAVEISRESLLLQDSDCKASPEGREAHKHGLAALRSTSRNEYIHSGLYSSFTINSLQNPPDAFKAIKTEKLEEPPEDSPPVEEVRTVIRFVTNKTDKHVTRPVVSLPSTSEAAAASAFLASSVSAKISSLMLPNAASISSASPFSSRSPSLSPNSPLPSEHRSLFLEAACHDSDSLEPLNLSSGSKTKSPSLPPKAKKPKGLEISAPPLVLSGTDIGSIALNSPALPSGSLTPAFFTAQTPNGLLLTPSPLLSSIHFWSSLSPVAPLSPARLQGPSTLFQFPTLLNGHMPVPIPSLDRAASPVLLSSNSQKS", "outline": "as §1"}, "ETV5": {"target": "ETV5 (Homo sapiens, UniProt P41161 1-510)", "sequence (P41161 whole entry)": "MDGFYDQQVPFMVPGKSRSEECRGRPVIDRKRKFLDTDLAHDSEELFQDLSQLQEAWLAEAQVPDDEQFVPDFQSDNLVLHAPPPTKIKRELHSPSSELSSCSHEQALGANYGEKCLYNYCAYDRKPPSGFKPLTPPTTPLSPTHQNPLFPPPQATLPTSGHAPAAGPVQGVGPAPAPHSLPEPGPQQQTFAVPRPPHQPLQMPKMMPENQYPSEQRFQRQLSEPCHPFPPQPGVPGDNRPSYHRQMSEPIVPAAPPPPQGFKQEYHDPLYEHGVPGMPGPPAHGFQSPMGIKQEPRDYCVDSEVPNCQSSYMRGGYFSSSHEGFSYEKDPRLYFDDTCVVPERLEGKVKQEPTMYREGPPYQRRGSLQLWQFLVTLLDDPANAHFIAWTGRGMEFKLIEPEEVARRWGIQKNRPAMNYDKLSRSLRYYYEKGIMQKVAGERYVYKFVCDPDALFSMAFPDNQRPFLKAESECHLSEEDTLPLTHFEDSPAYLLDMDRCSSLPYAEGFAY", "outline": "as §1"}, "ELF4": {"target": "ELF4 (Homo sapiens, UniProt Q99607 1-663)", "sequence (Q99607 whole entry)": "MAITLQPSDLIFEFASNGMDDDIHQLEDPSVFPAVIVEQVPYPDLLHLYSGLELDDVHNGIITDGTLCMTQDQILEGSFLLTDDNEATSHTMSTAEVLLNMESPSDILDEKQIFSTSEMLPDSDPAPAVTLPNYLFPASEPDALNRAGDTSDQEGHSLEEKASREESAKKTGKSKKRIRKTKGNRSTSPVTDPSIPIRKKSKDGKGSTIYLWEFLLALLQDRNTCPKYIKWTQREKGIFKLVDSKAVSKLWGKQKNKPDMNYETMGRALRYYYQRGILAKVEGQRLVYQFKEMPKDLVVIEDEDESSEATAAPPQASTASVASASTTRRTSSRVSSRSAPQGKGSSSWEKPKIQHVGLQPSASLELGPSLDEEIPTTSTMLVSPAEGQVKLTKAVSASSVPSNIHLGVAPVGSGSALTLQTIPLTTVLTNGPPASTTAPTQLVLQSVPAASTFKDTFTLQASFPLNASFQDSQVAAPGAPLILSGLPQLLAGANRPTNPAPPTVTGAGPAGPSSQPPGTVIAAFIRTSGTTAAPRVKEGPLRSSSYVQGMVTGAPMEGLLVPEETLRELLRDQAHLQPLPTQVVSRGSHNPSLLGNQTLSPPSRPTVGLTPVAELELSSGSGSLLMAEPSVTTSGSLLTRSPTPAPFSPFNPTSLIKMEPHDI", "outline": "as §1"}, "ELF3": {"target": "T6, ELF3 (Homo sapiens, UniProt P78545 1-371)", "T6 sequence": "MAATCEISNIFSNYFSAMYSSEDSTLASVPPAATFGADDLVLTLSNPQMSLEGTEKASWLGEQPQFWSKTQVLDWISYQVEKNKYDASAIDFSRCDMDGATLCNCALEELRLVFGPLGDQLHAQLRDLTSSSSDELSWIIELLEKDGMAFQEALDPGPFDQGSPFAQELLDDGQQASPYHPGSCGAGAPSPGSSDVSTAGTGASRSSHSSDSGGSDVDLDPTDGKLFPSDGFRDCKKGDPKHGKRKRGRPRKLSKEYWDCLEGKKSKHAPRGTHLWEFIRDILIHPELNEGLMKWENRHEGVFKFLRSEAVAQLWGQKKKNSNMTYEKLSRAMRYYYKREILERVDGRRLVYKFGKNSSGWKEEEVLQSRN", "outline": "as §1"}, "ETV1": {"target": "ETV1 (Homo sapiens, UniProt P50549 1-477)", "sequence (P50549 whole entry)": "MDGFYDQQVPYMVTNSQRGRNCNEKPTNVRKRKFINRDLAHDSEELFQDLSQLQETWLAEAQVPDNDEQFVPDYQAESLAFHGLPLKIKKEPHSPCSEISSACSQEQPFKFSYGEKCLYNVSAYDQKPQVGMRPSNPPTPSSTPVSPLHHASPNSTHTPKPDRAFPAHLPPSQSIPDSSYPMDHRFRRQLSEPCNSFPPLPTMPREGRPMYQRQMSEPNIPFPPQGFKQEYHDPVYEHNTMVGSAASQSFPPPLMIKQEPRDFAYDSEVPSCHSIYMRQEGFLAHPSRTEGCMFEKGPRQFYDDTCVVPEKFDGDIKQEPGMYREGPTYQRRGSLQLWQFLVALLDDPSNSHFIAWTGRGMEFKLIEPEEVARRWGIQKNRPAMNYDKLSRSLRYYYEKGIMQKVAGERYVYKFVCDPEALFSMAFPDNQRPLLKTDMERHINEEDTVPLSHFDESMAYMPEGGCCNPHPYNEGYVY", "outline": "as §1"}, "ERF": {"target": "T7, ERF (Homo sapiens, UniProt P50548 1-548)", "T7 sequence": "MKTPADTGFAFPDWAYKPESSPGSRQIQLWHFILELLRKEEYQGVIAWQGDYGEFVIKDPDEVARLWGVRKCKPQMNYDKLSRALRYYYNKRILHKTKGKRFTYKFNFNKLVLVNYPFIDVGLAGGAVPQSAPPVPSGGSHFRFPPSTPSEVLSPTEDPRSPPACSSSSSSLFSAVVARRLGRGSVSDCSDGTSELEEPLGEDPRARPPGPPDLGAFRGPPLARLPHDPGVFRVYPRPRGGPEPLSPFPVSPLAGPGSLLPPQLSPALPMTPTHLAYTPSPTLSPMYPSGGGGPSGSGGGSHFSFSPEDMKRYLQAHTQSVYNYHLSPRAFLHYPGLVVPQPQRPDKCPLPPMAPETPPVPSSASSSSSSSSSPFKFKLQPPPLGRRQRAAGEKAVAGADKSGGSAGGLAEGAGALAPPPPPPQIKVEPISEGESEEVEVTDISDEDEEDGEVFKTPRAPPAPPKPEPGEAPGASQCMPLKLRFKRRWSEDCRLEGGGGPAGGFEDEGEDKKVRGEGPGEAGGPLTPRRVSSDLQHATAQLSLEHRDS", "outline": "as §1"}, "ETV3L": {"target": "T8, ETV3L (Homo sapiens, UniProt Q6ZN32 1-361)", "T8 sequence": "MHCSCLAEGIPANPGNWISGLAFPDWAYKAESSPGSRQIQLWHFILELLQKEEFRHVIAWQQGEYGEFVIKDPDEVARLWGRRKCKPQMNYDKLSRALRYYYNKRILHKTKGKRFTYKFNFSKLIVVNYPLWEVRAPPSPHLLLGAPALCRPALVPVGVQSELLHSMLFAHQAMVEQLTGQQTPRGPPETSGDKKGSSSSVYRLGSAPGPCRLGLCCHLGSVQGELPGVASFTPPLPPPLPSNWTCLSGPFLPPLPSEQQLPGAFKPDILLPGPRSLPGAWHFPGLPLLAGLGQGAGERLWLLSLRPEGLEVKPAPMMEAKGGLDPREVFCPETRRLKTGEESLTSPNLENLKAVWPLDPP", "outline": "as §1"}, "ETS2": {"target": "T9, ETS2 (Homo sapiens, UniProt P15036 1-469)", "T9 sequence": "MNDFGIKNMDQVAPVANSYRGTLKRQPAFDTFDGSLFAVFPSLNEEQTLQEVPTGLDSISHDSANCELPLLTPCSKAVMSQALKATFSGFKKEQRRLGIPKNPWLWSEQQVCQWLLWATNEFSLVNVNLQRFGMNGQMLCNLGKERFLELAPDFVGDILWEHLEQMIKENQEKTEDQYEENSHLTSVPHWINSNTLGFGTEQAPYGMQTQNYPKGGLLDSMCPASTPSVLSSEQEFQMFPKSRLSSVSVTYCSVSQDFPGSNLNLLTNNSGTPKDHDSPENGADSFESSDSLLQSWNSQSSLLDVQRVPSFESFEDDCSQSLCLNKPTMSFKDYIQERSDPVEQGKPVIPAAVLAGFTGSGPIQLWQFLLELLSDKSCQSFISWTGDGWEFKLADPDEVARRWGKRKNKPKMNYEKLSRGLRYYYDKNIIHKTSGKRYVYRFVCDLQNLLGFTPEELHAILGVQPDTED", "outline": "as §1"}, "ETV7": {"target": "T10, ETV7 (Homo sapiens, UniProt Q9Y603 1-341)", "T10 sequence": "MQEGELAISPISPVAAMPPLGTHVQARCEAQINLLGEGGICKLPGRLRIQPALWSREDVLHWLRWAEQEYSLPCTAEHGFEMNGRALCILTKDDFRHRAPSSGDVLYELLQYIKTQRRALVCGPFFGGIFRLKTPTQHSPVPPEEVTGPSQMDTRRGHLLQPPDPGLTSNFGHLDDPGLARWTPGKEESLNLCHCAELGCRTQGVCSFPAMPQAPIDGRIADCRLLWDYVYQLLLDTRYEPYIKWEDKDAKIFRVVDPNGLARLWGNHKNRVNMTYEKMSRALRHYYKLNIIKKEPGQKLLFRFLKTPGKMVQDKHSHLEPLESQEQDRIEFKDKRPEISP", "outline": "as §1"}, "ETV3": {"target": "T11, ETV3 (Homo sapiens, UniProt P41162-2 1-143)", "T11 sequence": "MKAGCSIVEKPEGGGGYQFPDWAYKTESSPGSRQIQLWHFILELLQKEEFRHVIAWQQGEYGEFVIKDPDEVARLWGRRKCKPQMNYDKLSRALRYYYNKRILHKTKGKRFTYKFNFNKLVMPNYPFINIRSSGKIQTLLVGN", "outline": "as §1"}, "ETV6": {"target": "ETV6 (Homo sapiens, UniProt P41212 1-452)", "sequence (P41212 whole entry)": "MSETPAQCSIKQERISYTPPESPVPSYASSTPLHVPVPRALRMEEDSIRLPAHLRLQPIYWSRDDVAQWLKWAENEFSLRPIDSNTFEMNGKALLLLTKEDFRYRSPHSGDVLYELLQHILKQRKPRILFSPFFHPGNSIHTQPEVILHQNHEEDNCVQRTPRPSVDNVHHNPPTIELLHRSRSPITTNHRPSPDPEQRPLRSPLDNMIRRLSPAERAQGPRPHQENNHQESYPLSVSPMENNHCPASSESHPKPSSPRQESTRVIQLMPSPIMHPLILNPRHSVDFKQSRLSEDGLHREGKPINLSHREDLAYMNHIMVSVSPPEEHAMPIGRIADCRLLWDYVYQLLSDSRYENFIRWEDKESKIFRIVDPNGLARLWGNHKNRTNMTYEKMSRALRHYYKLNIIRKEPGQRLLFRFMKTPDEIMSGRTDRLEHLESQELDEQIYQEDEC", "outline": "as §1"}}, "data": [{"sequence": "TGCGGC", "values": [{"measurement": "binding signal", "setting": "FLI1", "value": "1.06 fold enrichment (6-mer frequency, TF over GST control)"}, {"measurement": "binding signal", "setting": "ELK1", "value": "1.04 fold enrichment (6-mer frequency, TF over GST control)"}, {"measurement": "binding signal", "setting": "GABPA", "value": "1.09 fold enrichment (6-mer frequency, TF over GST control)"}, {"measurement": "binding signal", "setting": "ELF1", "value": "1.05 fold enrichment (6-mer frequency, TF over GST control)"}, {"measurement": "binding signal", "setting": "EHF", "value": "1.07 fold enrichment (6-mer frequency, TF over GST control)"}, {"measurement": "binding signal", "setting": "SPI1", "value": "1.11 fold enrichment (6-mer frequency, TF over GST control)"}, {"measurement": "binding signal", "setting": "ELK3", "value": "1.01 fold enrichment (6-mer frequency, TF over GST control)"}, {"measurement": "binding signal", "setting": "ETV5", "value": "1.06 fold enrichment (6-mer frequency, TF over GST control)"}, {"measurement": "binding signal", "setting": "ELF4", "value": "1.13 fold enrichment (6-mer frequency, TF over GST control)"}, {"measurement": "binding signal", "setting": "ELF3", "value": "1.33 fold enrichment (6-mer frequency, TF over GST control)"}, {"measurement": "binding signal", "setting": "ETV1", "value": "1.08 fold enrichment (6-mer frequency, TF over GST control)"}, {"measurement": "binding signal", "setting": "ERF", "value": "1.14 fold enrichment (6-mer frequency, TF over GST control)"}, {"measurement": "binding signal", "setting": "ETV3L", "value": "1.03 fold enrichment (6-mer frequency, TF over GST control)"}, {"measurement": "binding signal", "setting": "ETS2", "value": "1.05 fold enrichment (6-mer frequency, TF over GST control)"}, {"measurement": "binding signal", "setting": "ETV7", "value": "1.07 fold enrichment (6-mer frequency, TF over GST control)"}, {"measurement": "binding signal", "setting": "ETV3", "value": "1.03 fold enrichment (6-mer frequency, TF over GST control)"}, {"measurement": "binding signal", "setting": "ETV6", "value": "1 fold enrichment (6-mer frequency, TF over GST control)"}]}]}
